Hits are enriched below; roughly 13% of the tested compounds scored in any of these assays.
LASV entry inh = inhibitors of Lassa virus binding or cell entry; actives 1.2% (n = 300,000); Lassa virus pseudotype entry inhibition, cell reporter; AID 540256; Potency, µM (doses to about 37.9 µM), for the others: top-dose activity change, negative = inhibition, most hits filed as inhibitors; calls by dose curve; tested in HEK293 cells; also: potency is read from the fitted curve at half-maximal effect; % is scaled to controls: 0 for no effect and ±100 for the full control effect; nearly all actives have a fitted effect of over 50% in size
Marburg entry inh = Marburg virus entry inhibition | Marburg virus pseudotyped entry inhibition, cell reporter | Potency, µM (series often up to 37.8 µM), for inactives: at the highest dose activity change, negative = inhibition, actives largely listed as inhibitors | actives 1.8% (n = 300,000) | AID 540276; calls by dose curve; tested in HEK293 cells; also: potency is read from the fitted curve at half-maximal effect; % is scaled to controls: 0 for no effect and ±100 for the full control effect
CHX counter = counter-screen for Shiga toxin inhibitors: cycloheximide protein synthesis inhibition; AID 2314; cell reporter, cycloheximide protein synthesis inhibition counterscreen; actives 12% (n = 300,000); max response, %; in the data active = max response mostly above about 13%, no sharp cut-off; inactive = mostly below about 14%; also: read at 38.3 µM for the half of the compounds with a filed dose; 0% is about no effect
FMDV inh = foot and mouth disease virus antiviral activity; FMDV antiviral cell-based qHTS; actives 1.2% (n = 410,000); Potency, µM (highest dose often 57.9 µM), without a hit: at the top dose activity change, negative = inhibition, usual class: inhibitors; calls by dose curve; tested in HEK293T cells; also: read-out not given here; potency is read from the fitted curve at half-maximal effect; % is scaled to controls: 0 for no effect and ±100 for the full control effect; nearly all actives have a fitted effect of over 45% in size
HCV inh = inhibitors of hepatitis C virus infection; Huh7.5.1 HCVcc-Cre infection, luciferase reporter, 44 h; Potency, µM (highest dose often 41.8 µM), inactives show at the top dose activity change, negative = inhibition, usual class: inhibitors; actives 3.4% (n = 340,000); AID 651820; active = well fitted inhibition curve with a large enough effect; inconclusive = small, poorly fitted or top-dose-only effect, or another doubt; inactive = no such curve, though single readings can be large or run the other way; also: potency is read from the fitted curve at half-maximal effect; % is scaled to controls: 0 for no effect and ±100 for the full control effect
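HCVcc-Cre virus at an moi near 0.5 was added right after compound to cells cultured 4 h from seeding (1,000 cells/well). Luciferase activity was determined 44 h later, 15 min after substrate addition at RT.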
Shiga toxin inh = Shiga toxin inhibition. Vero cells, Shiga toxin protein synthesis inhibition reporter. inhibition, % at 38.7 µM. actives 9.2% (n = 290,000); in the data active = inhibition mostly above about 28%, no sharp cut-off; inactive = mostly below about 43%; also: 0% is about no effect
* = called active by the depositor; ? = inconclusive; nt = not tested or not shown; + = active, no number; [ ] = another dose, or the depositor's remark.

SMILES	LASV entry inh	Marburg entry inh	CHX counter	FMDV inh	HCV inh	Shiga toxin inh
COc1cc(OC)c(OC)cc1CN1CCc2nc(N3CCN(c4ncccn4)CC3)ncc2C1	-8%[46.1 µM]	nt	nt	?	nt	nt
N#C/C(=C\c1ccc(OCc2ccccc2)cc1)C(=O)Nc1nc2c(s1)CCN(Cc1ccccc1)C2	11%	?	20*	-18%	1%	4
O=C(OC(C(=O)NC1CCCC1)c1ccccc1F)c1ccco1 (stereo not given)	?	-10%	5	-10%	10%	30
COc1cc(CNc2ccc3[nH]c(=O)[nH]c3c2)ccc1OCc1ccccc1	nt	nt	14	?	?	18
CCCNS(=O)(=O)c1ccc(OCC(=O)Nc2ccccc2F)cc1	6%	-4%	13	6%	-9%	11
COc1cccc(NC(=O)C(=O)NCc2ccncc2)c1	12%[46.1 µM]	?	29*	46%	-6%	78*
Cc1ccc(Nc2nc(COC(=O)C3CC3)cs2)cc1	-26%	11%	52*	6%	-5%	75*
C=CCOC(=O)CCCCCCCC	nt	nt	nt	0%	4%	nt
COc1ccc(S(=O)(=O)N2CCCC2)cc1NC(=O)c1ccccc1	29%	8%[46.1 µM]	-3	-21%	13%	18
Cc1ccn2cc(-c3ccc(S(=O)(=O)N4CCOCC4)cc3)nc2c1	nt	6%	48*	nt	nt	47
CCCCN(C)CCNC(=O)C(=O)c1c(C)[nH]c2ccccc12	-9%	2%[46.1 µM]	6	5%	3%	-4
Cc1ccccc1OCc1nnc(SCCN2CCCC2)n1-c1ccccc1	-28%	?	1	-9%	?	-28
O=C(Nc1ccc(Br)cc1)C1CCCC1	5%	9%	6	12%	-24%	6
Cc1cccc(CSc2nc(N)c(C#N)c(-c3cccs3)c2C#N)c1	-21%	?	-2	?	11µM*	-5
COc1ccc(OC(=O)c2cccc(S(=O)(=O)N3CCCC3)c2)cc1	-6%	0%	-1	-3%	17%	19
COC(=O)N/N=C/c1ccc(OS(=O)(=O)c2ccc(C)cc2)c(OC)c1	7.9µM*	6%[46.1 µM]	-6	-4%	0%	21
Cc1ccc(S(=O)(=O)Nc2cc(C(=O)N3CCC4(CC3)OCCO4)ccc2N2CCCCC2)cc1	?	?	4	34%	-5%	11
CC(C)(C)c1ccc(C(=O)NCC(c2cccs2)S(=O)(=O)c2ccc(F)cc2)cc1 (stereo not given)	?	nt	nt	20µM*	nt	nt
CCC(=O)Oc1ccc2c(c1)O/C(=C\c1ccco1)C2=O	1%[46.1 µM]	9%[46.1 µM]	16*	-1%	9%	43*
CC(=O)N1CCN(S(=O)(=O)c2cccc(C(=O)NNC(=O)COc3ccc(F)cc3)c2)CC1	?	6%	nt	-23%	-1%	nt
CCOC(=O)c1sc(Nc2cccc(Cl)c2)nc1C	-27%	-14%[46.1 µM]	51*	21%	?	70*
O=C(NCCc1ccc(F)cc1)c1cccs1	11%	-12%	26*	29%	-10%	91*
COCCNC(=O)c1ccc(CSc2nc3ccccc3s2)cc1	30%[46.1 µM]	?	43*	-14%	-23%	73*
O=C(N/N=C/c1ccc(OC(=O)c2ccccc2)cc1)c1ccc(CN2CCOCC2)cc1	-21%	?	3	?	2%	-4
COC(=O)c1c(NC(=O)CC2Nc3cc(C)c(C)cc3NC2=O)sc(C)c1C (stereo not given)	12%	18%	18	-12%	27%	3
SMILES	LASV entry inh	Marburg entry inh	CHX counter	FMDV inh	HCV inh	Shiga toxin inh
COC(=O)c1sc(NC(=O)c2cc3c(s2)CCCC3)nc1C	-22%	11%	34*	27%	?	26*
Cc1ccc(CNC(=O)C2CCN(S(=O)(=O)N3CC(C)CC(C)C3)CC2)cc1 (stereo not given)	nt	nt	14	-17%	-1%	-6
Cc1ccc2nc(NS(=O)(=O)c3cn(C)nc3C)sc2c1	-4%[46.1 µM]	-4%[46.1 µM]	3	22%	5%	-16
O=c1c2c3c(sc2n(CCN2CCOCC2)c(=O)n1Cc1ccco1)CCCCC3	?	?	3	-24%	10µM*	-2
COc1cccc(NC(=O)Nc2ccc(C(C)(C)C)cc2)c1	?	?	25*	12%	?	51*
O=C(CCSc1nnc(-c2ccccc2)o1)N1CCOCC1	5%	?	14	24%	2%	34
CCCCc1c(C)nc2cc(-c3ccco3)[nH]n2c1=O	22%	9%	34*	35%	-24%	79*
Cc1ccc(OCc2nc(-c3ccccn3)no2)cc1	-5%	-16%	29*	nt	28%	43
O=C(N/N=C\c1ccc(Cl)s1)C1COc2ccccc2O1 (stereo not given)	nt	nt	10	0%	-28%	-6
CCCCc1nn2c(=O)cc(COC(=O)COc3ccc(C)cc3)nc2s1	-4%[46.1 µM]	nt	nt	0%	nt	nt
CC(C)Oc1ccccc1C1CC(=O)Nc2cc3c(cc21)OCCO3 (stereo not given)	?	?	2	?	?	-6
COC(=O)c1ccc(COC(=O)CCC(=O)c2cccs2)cc1	?	?	62*	41%	16%	121*
Cc1ccc(OCC(=O)N2CCCCC2)c(Br)c1	-5%	18%	38*	65%	-2%	63*
CCOC(=O)c1ccccc1NC(=O)c1c(C)oc2ncnc(N3CCOCC3)c12	3%[46.1 µM]	nt	nt	-25%	nt	nt
Cc1ccc(-c2nnn(CC(=O)N(CCCO)C(C(=O)NC3CCCC3)c3ccc(Cl)cc3)n2)o1 (stereo not given)	?	-7%[46.1 µM]	-6	0%	-5%	-2
COc1cc2nc(CN(C)Cc3ccc(OC)c(OC)c3OC)[nH]c(=O)c2cc1OC	nt	nt	11*	36%	-10%	37*
CCc1ccc(NC(=O)c2cc3sc(Cl)cc3n2C)cc1	nt	?	nt	55%	nt	nt
CCc1ccc(C(=O)NCc2ccc(Cl)cc2)cc1	4%	?	15*	50%	2%	37
CCCc1ccc(-c2cc(NC(=O)CSc3n[nH]c(N)n3)n(-c3ccccc3)n2)cc1	2%	?	15	82%	?	37
Cc1ccc2c(c1)C(c1ccc(F)cc1)N(C(=O)c1cccc(C(F)(F)F)c1)CC(=O)N2 (stereo not given)	-26%[46.1 µM]	?	nt	23%	nt	nt
Cc1cc2cc(CN(Cc3ccco3)C(=S)NCC3CCCO3)c(=O)[nH]c2cc1C (stereo not given)	2%	?	1	?	-4%	-9
O=C(NC1CCCCCC1)c1cccs1	18%	26%	38*	37%	10%	68*
CCOC(=O)C1=CNS(=O)(=O)NC1c1ccc2ccccc2c1 (stereo not given)	nt	nt	nt	-3%	6.3µM*	nt
CCOc1ccc(NS(=O)(=O)c2cnc(Cl)c(Cl)c2)cc1	?	?	-4	-20%	-6%	-8
CCn1c(=O)c(C(=O)Nc2ccccc2F)c(O)c2ccccc21	nt	nt	9.1*	8%	11%	43

From PubChem
